Broadly, the inhibition is the relative decrease from the control value, in per cent.

The text below walks through data of PubChem BioAssay AID2732 (Emory University Molecular Libraries Screening Center, 2010).

Out of some 220,000 compounds screened, about 8,200 (3.7%) were called active.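 The calls were made as follows: active = compounds that reduced the stress-induced luciferase reporter signal by more than about 70% of percent inhibition (limit read from the data); inactive = the rest.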 The entries come from a sample that favours actives as a whole.

The test is described as follows: blockers of ER-stress CHOP reporter expression – cell-based, unfolded protein response, luciferase reporter, primary screen (AID 2732).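 Also: 0% = tunicamycin plus vehicle and 100% = wells without tunicamycin.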 The note with it: CHO-K1 CHOP-promoter luciferase, tunicamycin-induced, 15-18 h; at 10 µM; active compounds read high.
In the case of `COc1cc(/C=N/NC(=O)c2ccccc2)ccc1OS(=O)(=O)c1ccccc1`, the inhibition was -6.49% (inactive).

Consider `N#C/C(=C\N1CCOCC1)S(=O)(=O)c1ccc(Cl)cc1`, for which the inhibition was 21.5% (inactive).

`CNC(=O)c1cccc2nc3ccccc3nc12`: the inhibition is -2.58% (inactive).

As to `N/C(=N\OC(=O)Nc1ccccc1)c1ccno1`, the inhibition was -5.09% (inactive).

Regarding `Cc1ccc(-c2noc(CSc3nnnn3-c3ccccc3)n2)cc1`, the inhibition was 70.7% (active).

In the case of `COc1ccc([N+](=O)[O-])cc1N(CC(O)CN(CC(C)C)CC(C)C)S(=O)(=O)c1ccc(C)cc1` (stereo unspecified), the inhibition was 9.51% (inactive).

On to `O=c1c2cc(-c3ccccc3)sc2nc2n1N=C(c1cccs1)CS2`, for which the inhibition is -4.25% (inactive).

With `O=C(/C=C/Sc1ncn[nH]1)c1ccc(Cl)cc1`, the inhibition was 105% (active).

Turning to `CCOc1ccc(N=Cc2c(O)n(-c3cccc(C)n3)c(=O)c3ccccc23)cc1`, the inhibition is -5.5% (inactive).

As for `O=[N+]([O-])c1cccc(-c2nnc3c4ccccc4c4ccccc4n23)c1`, the inhibition is 96.5% (active).

Regarding `Cc1ccc(C(=O)N/C(=C/c2ccc(-c3cccc([N+](=O)[O-])c3)o2)C(=O)NCCCN(C)C)cc1`, the inhibition is 8.44% (inactive).

Turning to `CCCCN1C(=O)/C(=C2/C=CC=CN2C)SC1=S`, the inhibition is -3.04% (inactive).

`Cc1cc(SCC(=O)c2ccccc2)nc(SCC(=O)c2ccccc2)n1`: the inhibition is 15.9% (inactive).

Turning to `Cn1c(Cc2cccc3ccccc23)nnc1SCC(=O)N1CCN(c2cccc(Cl)c2)CC1`, the inhibition was 78.6% (active).

Take `O=C(c1cc(-c2ccc(O)cc2)on1)N1CCCc2ccccc21`: the inhibition is 40.4% (inactive).

For `CCNC(=O)CCc1nc(-c2ccc(C(C)(C)C)cc2)no1`, the inhibition is 91% (active).

As for `[O-][N+]12CCCCC1CCCC2CO` (stereo unspecified), the inhibition was -6.34% (inactive).

As for `Cc1ccc(Oc2ccc(N)cc2)cc1`, the inhibition is 37.7% (inactive).

As for `O=C(CN1CCN(Cc2ccccc2)CC1)NC(c1ccccc1)c1ccccc1`, the inhibition is -8.53% (inactive).

As for `Cc1cc(NC(=O)OC(C)C)ccc1-c1ccc(NC(=O)OC(C)C)cc1C`, the inhibition is 25.1% (inactive).

Regarding `CC(C)(C)c1nc2ccccc2c(=O)n1N1C(=O)c2ccccc2C1=O`, the inhibition was 71.3% (active).

As for `CC(NC(=O)c1cc(-c2ccccc2)on1)c1ccccc1` (stereo unspecified), the inhibition was 58.1% (inactive).

For `COc1ccc(Cc2cc(-c3ccc(F)cc3)n[nH]c2=O)cc1`, the inhibition is 15.3% (inactive).

Turning to `CO/N=C(/CS(=O)(=O)c1ccc(Br)cc1)c1ccc(OC)cc1`, the inhibition was 83% (active).

Turning to `CC(C)OP(=O)(OC(C)C)C(Nc1ccccc1)c1cccc([N+](=O)[O-])c1` (stereo unspecified), the inhibition was -8.06% (inactive).

Take `FC(F)(F)c1cc(C(F)(F)F)c2ccc(N3CCN(c4ccccc4)CC3)nc2n1`: the inhibition was 96.8% (active).

`O=C(CN1CCN(Cc2ccc(F)cc2Cl)C1=O)NCc1cccs1`: the inhibition is 5.73% (inactive).

Turning to `O=C(NC1CC1)c1ccc(-c2ccccc2)cc1`, the inhibition is -3.76% (inactive).

For `Cn1cnc(S(=O)(=O)Nc2ccc3c(c2)OCCO3)c1`, the inhibition was 26.2% (inactive).

`CCN1CCN(c2cc3nc(C)n(Cc4ccccc4)c(=O)c3cc2NC(=O)c2ccccc2F)CC1`: the inhibition was 95.7% (active).

For the molecule `COC(=O)c1sc(SC)c(S(=O)(=O)C(C)C)c1N/N=C(\C#N)S(=O)(=O)c1ccccn1`, the inhibition was 5.06% (inactive).

Regarding `Cc1ccc2nc(-c3cccc(Br)c3)cc(C(=O)Nn3cnnc3)c2c1`, the inhibition was 6.71% (inactive).

As to `Cc1nc(Nc2ccc3c(c2)OCCO3)c2nnn(Cc3ccccc3Cl)c2n1`, the inhibition was 69.6% (inactive).

In the case of `CN1CCN(c2ccc(S(=O)(=O)N3CCOCC3)cc2NC(=O)CCc2ccccc2)CC1`, the inhibition is -2.84% (inactive).

On to `Cc1nn(CC(=O)N/N=C/c2ccc(F)cc2)c(C)c1[N+](=O)[O-]`, for which the inhibition was -4.46% (inactive).

On to `O=C(O)CCn1c(O)c(C=C2N=c3ccccc3=N2)sc1=S`, for which the inhibition was 80.2% (active).

With `CCC(C)NC(=O)CN(C1CCCCC1)S(C)(=O)=O` (stereo unspecified), the inhibition was 5.15% (inactive).

Take `Cc1noc(C)c1S(=O)(=O)Nc1cc(C(F)(F)F)ccc1N1CCOCC1`: the inhibition was 13.3% (inactive).

Consider `Cc1ccccc1CSc1nnc(CCCCCNC(=O)OC(C)(C)C)o1`, for which the inhibition is 12.7% (inactive).

Regarding `CCc1ccc[n+](-c2nc([O-])sc2C=O)c1`, the inhibition is 9.23% (inactive).

On to `Cn1c(SCC(=O)N/N=C/c2ccc(O)c(O)c2)nc2ccccc21`, for which the inhibition was -4.19% (inactive).

Take `COc1cc2c(cc1/C=C1/NC(=O)N(c3ccccc3)C1=O)OCO2`: the inhibition is -2.61% (inactive).

For `Cc1ccc2c(C)c(C(=O)N3CCC(N4CCC(C(=O)NC5CC5)CC4)CC3)oc2c1`, the inhibition was 25.5% (inactive).

Consider `CCC(=O)c1ccc(OCC(=O)Nc2ccc3nc(C)sc3c2)cc1`, for which the inhibition was 0.17% (inactive).

For `COc1ccc(NC(=O)C2=NNC(=O)CC2)cc1S(=O)(=O)N1CCCCC1`, the inhibition was 14.5% (inactive).

Turning to `O=C(c1cccc2ccccc12)N1CCN(c2ccccc2F)CC1`, the inhibition is 91.4% (active).

`Cc1c(C(=O)Nc2cccc(Cl)c2)cn2c(nc3ccccc32)c1C#N`: the inhibition is 104% (active).

As for `Cc1ccc(-c2csc(SCC(=O)Nc3cc(C)on3)n2)cc1`, the inhibition is 32.5% (inactive).

As for `COc1ccc(-c2cc(C(F)(F)F)nc(SCC(=O)Nc3ccc4c(c3)OCO4)n2)cc1OC`, the inhibition was 22.4% (inactive).

In the case of `COc1cccc(C(=O)n2ccc(-c3cccs3)n2)c1`, the inhibition is 17.3% (inactive).

For the molecule `Clc1ccc(-c2cc(-c3ccccn3)on2)c(Cl)c1`, the inhibition was 63.3% (inactive).

`Cc1ccc(NC(=O)NC(=O)N(C2CCCCC2)S(=O)(=O)c2ccccc2)cc1`: the inhibition is 84% (active).

On to `CCOc1ccc(N2C(=O)CC(N(O)c3ccccc3)C2=O)cc1` (stereo unspecified), for which the inhibition was -34% (inactive).

`Cc1nnc2n1N=C(c1ccc3c(c1)NC(=O)CO3)CS2`: the inhibition was 8.13% (inactive).

As to `Cc1ccc(O)c(NC(=O)COc2cc(C)ccc2C)c1`, the inhibition was 5.05% (inactive).

With `CS(=O)(=O)c1sc(C(=O)NC(=S)Nc2ccc(OC(F)(F)F)cc2)c2c1C=CCC2`, the inhibition is -21.9% (inactive).

As for `C/C(CC(=O)NC(C)c1ccccc1)=N\NC(N)=S` (stereo unspecified), the inhibition is 0.93% (inactive).

For `Cc1ccc(-c2noc(CSc3nnc(-c4ccccc4)n3C)n2)cc1`, the inhibition was 66.5% (inactive).

Consider `CC(C)(C)CN1C(=O)C(=O)NC[C@H]1Cc1cccc2ccccc12`, for which the inhibition is 16.9% (inactive).

With `Cc1ccc(S(=O)(=O)N2CCN(C(=O)COC(=O)c3c(C)noc3C)CC2)c(C)c1`, the inhibition was 8.26% (inactive).

Consider `CC(=O)c1ccc(S(=O)(=O)N2CCN(C(=O)/C=C/c3ccc4ccccc4n3)CC2)cc1`, for which the inhibition was 60% (inactive).
